Source: PubChem BioAssay (National Center for Advancing Translational Sciences (NCATS))
HP1b chromo inh = HTS for Inhibitors of HP1-beta Chromodomain Interactions with Methylated Histone Tails | Chromobox protein homolog 1 (Homo sapiens), P83916 | AlphaScreen HP1-beta / biotin-H3K9me3 peptide binding | Potency, µM (top dose mostly 114 µM), for inactives: top-dose activity change, negative = inhibition, hits mostly inhibitors | hit rate 0.56% among 390,000; also: nearly all actives have a fitted effect of over 70% in size
Target sequence (P83916 whole entry, looked up): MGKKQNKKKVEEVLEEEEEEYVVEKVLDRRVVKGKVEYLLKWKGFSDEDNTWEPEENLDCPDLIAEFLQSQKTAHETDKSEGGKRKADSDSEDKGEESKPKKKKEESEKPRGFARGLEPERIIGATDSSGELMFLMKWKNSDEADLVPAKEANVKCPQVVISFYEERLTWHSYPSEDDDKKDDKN
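AlphaScreen: HP1-beta (50 nM) preformed 30 min with biotin-H3(1-18)K9me3 peptide (50 nM) in PBS pH 7.4, 0.01% Tween-20. Compound added for 30 min at RT, then streptavidin donor/nickel chelate acceptor beads (10 ug/mL) for 30 min.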
PLK1 PBD block = qHTS for Inhibitors of PLK1-PDB (polo-like kinase 1 - polo-box domain): Primary Screen; Serine/threonine-protein kinase PLK1 (Homo sapiens), P53350; Plk1 PBD binding of FITC phosphopeptide, fluorescence polarization; Potency, µM, for inactives: max response, negative = inhibition, usual class: inhibitors; hit rate 2.8% among 360,000; also: series mostly up to about 57 µM; % is scaled to controls: 0 for no effect and ±100 for the full control effect; nearly all actives have a fitted effect of over 65% in size
G9a inh = qHTS Assay for Inhibitors of Histone Lysine Methyltransferase G9a | Histone-lysine N-methyltransferase EHMT2 (Homo sapiens), Q96KQ7 | Potency, µM (highest dose often 102 µM), for inactives: top-dose activity, negative = inhibition, actives largely listed as inhibitors | hit rate 8.8% among 350,000 | G9a H3K9 monomethylation, AlphaScreen, 2 h; also: % is scaled to controls: 0 for no effect and ±100 for the full control effect; nearly all actives have a fitted effect of over 75% in size
Target sequence (Q96KQ7 913-1193 limits assumed): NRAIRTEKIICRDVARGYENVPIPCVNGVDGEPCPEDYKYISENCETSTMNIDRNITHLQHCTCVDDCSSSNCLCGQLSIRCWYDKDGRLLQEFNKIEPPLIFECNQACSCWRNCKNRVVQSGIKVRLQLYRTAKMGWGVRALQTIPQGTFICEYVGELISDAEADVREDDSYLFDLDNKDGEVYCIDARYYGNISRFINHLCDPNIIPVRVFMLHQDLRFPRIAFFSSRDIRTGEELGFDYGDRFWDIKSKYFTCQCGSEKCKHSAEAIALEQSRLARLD
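AlphaScreen detection with an anti-monomethyl H3K9 antibody quantified product after a 2 h room-temperature reaction containing 500 nM biotinylated H3K9 peptide, 20 µM SAM and 20 nM enzyme, which had been preincubated 15 min with compound.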
JMJD2A Tudor inh = qHTS Assay for Inhibitors of JMJD2A-Tudor Domain | Lysine-specific demethylase 4A (Homo sapiens), O75164 | AlphaScreen JMJD2A-Tudor / H3K4me3 peptide binding | Potency, µM (highest dose often 114 µM), for inactives: at the top dose activity change, negative = inhibition, actives largely listed as inhibitors | hit rate 4.4% among 390,000 | AID 504339, 2011; also: % is scaled to controls: 0 for no effect and ±100 for the full control effect; nearly all actives have a fitted effect of over 50% in size
Sfp inh = qHTS Assay for Inhibitors of Bacillus subtilis Sfp phosphopantetheinyl transferase (PPTase) | Potency, µM, for the others: largest response in the series, negative = inhibition, hits mostly inhibitors | 4'-phosphopantetheinyl transferase ffp (Bacillus subtilis), Q9F4F7 | Biochemical Sfp PPTase activity, qHTS | hit rate 3.5% among 310,000;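 also: the enzyme is Sfp with the accession as filed and its product quenches rhodamine fluorescence; 0% = enzyme reaction without inhibitor and -100% = no enzyme wells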
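After 15 min at room temperature with compound, 15 nM Sfp received 5 uM rhodamine-CoA plus 12.5 uM BHQ-2-ybbR (50 mM Hepes pH 7.6, 10 mM MgCl2). Rate came from the fluorescence difference over 30 min, ex 525/em 598 nm.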
BAZ2B inh = qHTS Assay for Inhibitors of BAZ2B. hit rate 4.4% among 360,000. AlphaScreen BAZ2B-H3K14Ac peptide displacement. Bromodomain adjacent to zinc finger domain protein 2B (Homo sapiens), Q9UIF8. Potency, µM (doses to about 114 µM), for inactives: at the top dose activity change, negative = inhibition, usual class: inhibitors; also: % is scaled to controls: 0 for no effect and ±100 for the full control effect; nearly all actives have a fitted effect of over 60% in size
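Inhibition is scored as reduced AlphaScreen emission. The BAZ2B/b-H3(5-23)K14Ac complex (50 nM each) in PBS pH 7.4, 0.01% Tween-20 meets compound (up to 110 uM) for 30 min at RT before bead addition.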
* = called active by the depositor; ? = inconclusive; · = no result shown; [ ] = dose if it differs, or a comment. Sampled rows, rich in hits. Any-hit rate of the full collection: about 12%. Calls follow the shape of the dose curve; as a rule, active = well fitted curve in the direction sought with a large enough effect; inconclusive = small, poorly fitted or top-dose-only effect, or another doubt; inactive = no such curve, though single readings can be large; an effect the other way counts as inactive or inconclusive. Potency is read from the fitted curve at half-maximal effect.

SMILES	HP1b chromo inh	PLK1 PBD block	G9a inh	JMJD2A Tudor inh	Sfp inh	BAZ2B inh
N#CC(C#N)=Cc1cc2ccccc2nc1N1CCCCC1	-25.6%	?	?	?	6.9%	39.8µM*
Cc1cccc(NC(=O)c2cnn3ccccc23)c1C	7.2%	26.7µM*	-8.6%[12.7 µM]	-2.2%[11.4 µM]	13.8%	1.7%
Cc1cc2c(cc1S(=O)(=O)NCc1ccc(F)cc1)n(C)c(=O)c(=O)n2C	22.5%	·	-5.7%[59 µM]	-7.9%	·	0.2%
CC(C)[C@H](NC(=O)CNC(=O)OC(C)(C)C)C(=O)N[C@H](C=O)C(C)C	·	·	26.8%[59 µM]	·	27.4%	·
COc1ccc(S(=O)(=O)N2CCN(CC(=O)Nc3ccc(C)c(F)c3)CC2)cc1	16.2%	-7.4%	44.7µM*	-20.3%	-24.9%	5.4%
COc1ccc(-n2ccn3c(CC(C)(C)CC(=O)O)nnc3c2=O)cc1	24.1%	·	-31.4%[59 µM]	-12.6%	·	-2.8%
COc1ccc(C(=O)/C=C/C(=O)N(Cc2ccc(F)cc2)C(C(=O)NC2CCCCC2)c2ccncc2)c(O)c1 (stereo not given)	-2.3%	-1.7%	14.6%[59 µM]	-25.2%	3.3%	-38.3%
CC(NC(=O)COc1ccc(S(=O)(=O)N2CCOCC2)cc1)c1ccccc1 (stereo not given)	20.2%	-2.8%	16.0%[12.7 µM]	-17.2%	·	-2.3%
CC(C)c1cccc2c([Si](C)(C)C)c3c(nc12)-c1cccc(=O)n1C3	·	·	·	·	44.7µM*	·
Oc1ccc(Br)cc1-c1cc(-c2ccccc2Cl)[nH]n1	9.3%	23.8µM*	24.2%[59 µM]	-22.1%[11.4 µM]	6.2%	0.5%
Cc1sc2c(c1C)c(=O)n(-c1ccc(Cl)cc1)c(=O)n2Cc1cc(=O)n2cc(Br)ccc2n1	27.5%	·	-4.3%[59 µM]	-9.2%	·	0.8%
CCOCCCn1c(-c2ccc(Cl)cc2)n[nH]c1=S	-20.7%	-6.2%	1.78µM*	3.98µM*	5.9%	-6.4%
CC(C)(C)Nc1oc(-c2ccccc2)nc1-c1ccc(C(F)(F)F)cc1	·	·	·	·	-18.0%	·
COc1ccc(C(=O)NC(=S)Nc2ccc(CN3CCOCC3)cc2)cc1Br	-10.1%	2.8%	44.7µM*	?	1.5%	?
CCN1C[C@@H]2[C@@H]3C(=O)N(C)C(=O)[C@@H]3[C@](Cc3ccccc3)(C(=O)OC)N2C1=NCc1ccccc1	19.6%	-3.5%	·	-21.2%	·	·
COc1ccccc1N(CC(=O)NC1CC2CCC1C2)S(=O)(=O)c1ccc(C)cc1 (stereo not given)	8.6%	-2.3%	·	-16.6%	0.5%	-14.5%
Cc1c(C)n(CCN(C)C)c2ccc(C(=O)OCCN(C)C)cc12	9.1%	1.6%	14.1µM*	-7.4%	2.2%	-26.2%
Cc1ccc(OCc2cc(C(=O)N3CCCC(C)C3)no2)cn1 (stereo not given)	·	-12.5%	·	·	·	·
CCOC(=O)N/N=C1/C[C@@H](O)[C@@H](O)[C@@H]2[C@@H]3C(=O)N(c4cccc(Oc5ccccc5)c4)C(=O)[C@H]3CC[C@H]12	·	·	·	·	3.4%	·
CCCOc1ccc(C(=O)NCC2OCCc3ccccc32)cc1 (stereo not given)	13.1%	·	-5.1%[59 µM]	-10.7%	·	10.6%
Cc1ccc(CN2CCN(/N=C/c3sccc3C)CC2)c(C)c1	?	-8.0%	44.7µM*	22.4µM*	-15.3%	28.2µM*
Cc1onc(-c2c(F)cccc2Cl)c1C(=O)N1CCSCC1	45.0%	-4.9%	50.1µM*	7.0%	9.3%	-10.7%
Cc1ccc2c(c1C)NC(C(=O)O)C1CC=CC21 (stereo not given)	11.2µM*	18.9µM*	8.91µM*	7.94µM*	44.7µM*	7.08µM*
Cc1[nH]nc2c1C1(C(=O)N(Cc3ccc(Cl)cc3)c3ccccc31)C(C#N)=C(N)O2 (stereo not given)	7.2%	-6.9%	50.1µM*	?	-6.1%	-11.9%
COc1cc(C(=S)N2CCC(C(N)=O)CC2)ccc1O	-16.8%	26.7µM*	?	-3.1%[11.4 µM]	20µM*	5.6%
SMILES	HP1b chromo inh	PLK1 PBD block	G9a inh	JMJD2A Tudor inh	Sfp inh	BAZ2B inh
CCOC(=O)C1CCCN(c2nc3c(S(=O)(=O)c4ccc(Br)cc4)nnn3c3ccsc23)C1 (stereo not given)	35.4%	·	-14.8%[59 µM]	89.1µM*	·	-9.2%
CC(C)(C)c1cc(=O)n(-c2ccccc2)[nH]1	24.2%	-8.4%	44.7µM*	-11.1%	?	?
CC(=O)N1CCN(CCS(=O)(=O)c2ccc(Br)cc2)CC1	33.8%	-1.5%	26.3%[59 µM]	0.0%	·	-3.4%
Cc1ccc(NC(=O)c2cccc(N3CCCS3(=O)=O)c2)cc1	24.1%	·	5.5%[59 µM]	-1.9%	·	-2.1%
Cc1onc(-c2ccccc2)c1C(=O)N1CCCCCC1	39.9%	-1.2%	13.1%	-15.2%	16.5%	-0.2%
COC1=C(Br)C(=O)c2ncccc2C1=O	10µM*	1.89µM*	·	6.31µM*	·	·
COC(=O)CCN(c1ccccc1)C(CNS(=O)(=O)c1ccccc1)c1ccccc1 (stereo not given)	73.2%	·	61.5%[59 µM]	-14.8%	·	14.2%
Cc1ccc(-c2onc3ccc(C(=O)O)cc23)cc1	28.3%	-9.9%	39.8µM*	-20.5%	-8.3%	-19.7%
C/C(=N\N1CCN(Cc2ccccc2)CC1)c1ccco1	59.9%	-2.1%	-1.6%	-5.8%	20.5%	-21.6%
CC(C)[C@@H]1NC(=O)c2cc([N+](=O)[O-])cc(I)c2NCCC[C@@H](C(N)=O)NC(=O)[C@H](CO)NC1=O	31.8%	-0.2%	39.8µM*	-18.3%	-15.5%	?
CCNC(=O)c1ccccc1-c1nc(-c2ccccc2Cl)no1	-14.8%	11.9µM*	-31.9%	-13.0%[11.4 µM]	-0.4%	9.6%
O=C(NNC(=O)c1ccc(Cl)nc1)c1ccncc1	12.1%	-5.3%	-8.3%[2.33 µM]	-19.8%	·	8.9%
CC(=O)Cc1nsc(NC(=O)c2ccc(F)cc2)n1	20.9%	9.1%	0.3%	4.1%	20.2%	-20.1%
COc1ccc(-n2c(=O)c(CCc3ccccc3)nc3cnc(N4CCOCC4)nc32)cc1	·	·	-0.1%[0.501 µM]	·	16.3%	·
CC1(C)[N+]([O-])=C2C(=[N+]([O-])C1(C)C)c1ccccc1/C2=N\O	18.0%	-2.1%	50.1µM*	-2.6%	-23.0%	?
COc1ccc(Nc2nc(N3CCCCC3)c3ccccc3n2)cc1	-3.6%	-3.3%	?	?	50.1µM*	?
COc1ccc(C2C(C#N)=C(N)OC(C(C)(C)C)=C2C#N)cc1OC (stereo not given)	33.4%	-15.3%	20.1%	-4.3%	5.5%	-2.3%
